High-throughput results (PubChem)
Compounds with a hit are over-represented: about 12% of the library has one in this group of screens.
JMJD2A Tudor inh: qHTS Assay for Inhibitors of JMJD2A-Tudor Domain. Potency, µM (highest dose often 114 µM), hits mostly inhibitors. actives 4.4% (n = 390,000). AlphaScreen JMJD2A-Tudor / H3K4me3 peptide binding. Lysine-specific demethylase 4A (Homo sapiens), O75164. AID 504339, 2011; note: nearly all actives have a fitted effect of over 50% in size
Target sequence (O75164 whole entry, looked up, the tested form may be a part): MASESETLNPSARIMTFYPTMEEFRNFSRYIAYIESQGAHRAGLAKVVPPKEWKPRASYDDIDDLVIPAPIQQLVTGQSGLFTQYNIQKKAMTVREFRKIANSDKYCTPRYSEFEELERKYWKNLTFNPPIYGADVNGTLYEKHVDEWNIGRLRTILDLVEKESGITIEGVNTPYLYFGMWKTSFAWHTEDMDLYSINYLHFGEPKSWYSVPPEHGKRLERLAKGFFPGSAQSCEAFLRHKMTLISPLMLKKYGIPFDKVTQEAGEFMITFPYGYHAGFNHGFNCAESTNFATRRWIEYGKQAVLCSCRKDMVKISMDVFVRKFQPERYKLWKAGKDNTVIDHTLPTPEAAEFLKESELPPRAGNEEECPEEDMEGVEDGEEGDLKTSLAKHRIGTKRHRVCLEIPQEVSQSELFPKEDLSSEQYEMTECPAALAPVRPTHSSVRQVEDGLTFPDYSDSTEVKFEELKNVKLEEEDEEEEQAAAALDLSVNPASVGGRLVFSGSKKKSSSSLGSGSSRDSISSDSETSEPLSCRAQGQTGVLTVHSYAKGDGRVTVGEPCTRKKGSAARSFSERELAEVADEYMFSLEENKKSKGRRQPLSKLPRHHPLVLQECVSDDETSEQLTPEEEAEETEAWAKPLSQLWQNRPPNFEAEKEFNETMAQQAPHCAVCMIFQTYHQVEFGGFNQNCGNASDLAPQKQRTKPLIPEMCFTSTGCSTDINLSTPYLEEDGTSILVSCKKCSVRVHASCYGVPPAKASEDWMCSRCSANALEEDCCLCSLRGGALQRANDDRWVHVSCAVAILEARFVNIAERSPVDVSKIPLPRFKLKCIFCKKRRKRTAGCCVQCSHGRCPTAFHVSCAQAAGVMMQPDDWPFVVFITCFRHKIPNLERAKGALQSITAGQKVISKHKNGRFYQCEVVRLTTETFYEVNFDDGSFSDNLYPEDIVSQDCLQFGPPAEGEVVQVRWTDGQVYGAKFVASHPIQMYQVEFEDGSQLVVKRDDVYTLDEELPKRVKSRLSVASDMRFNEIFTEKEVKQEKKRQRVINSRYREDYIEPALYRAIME
TDP1 block: qHTS Assay for Inhibitors of Tyrosyl-DNA Phosphodiesterase (TDP1) | recombinant TDP1, AlphaScreen DNA substrate cleavage | actives 0.28% (n = 350,000) | Potency, µM (top dose mostly 130 µM), hits mostly inhibitors | Tyrosyl-DNA phosphodiesterase 1 (Homo sapiens), Q9NUW8; note: nearly all actives have a fitted effect of over 40% in size
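Recombinant E. coli-expressed Tdp1 (1 nM) preincubated with compound 15 min at RT, then 5'-biotin/3'-phosphotyrosine-FITC DNA substrate (15 nM) added for 5 min. AlphaScreen beads (10 ug/ml) added, 10 min RT; tyrosine-FITC cleavage read as signal loss.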
Sfp PPTase inh: qHTS Assay for Inhibitors of Bacillus subtilis Sfp phosphopantetheinyl transferase (PPTase) | 4'-phosphopantetheinyl transferase ffp (Bacillus subtilis), Q9F4F7 | Biochemical Sfp PPTase activity, qHTS | Potency, µM, usual class: inhibitors | actives 3.5% (n = 310,000) | AID 1490, 2009;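 note: the enzyme is Sfp with the accession as filed and its product quenches rhodamine fluorescence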
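With Hepes-Na pH 7.6 buffer containing 10 mM MgCl2, Sfp (15 nM) modified BHQ-2-YbbR (12.5 uM) using rhodamine-CoA (5 uM). Two reads 30 minutes apart at 525/598 nm yielded each well's rate.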
HP1b binding inh: HTS for Inhibitors of HP1-beta Chromodomain Interactions with Methylated Histone Tails; AID 540317, 2011; AlphaScreen HP1-beta / biotin-H3K9me3 peptide binding; Chromobox protein homolog 1 (Homo sapiens), P83916; Potency, µM (top dose mostly 114 µM), most hits filed as inhibitors; actives 0.56% (n = 390,000); note: nearly all actives have a fitted effect of over 70% in size
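Compound inhibition of the preformed complex between 50 nM HP1-beta and 50 nM biotinylated H3K9me3 peptide was read by AlphaScreen. Buffer was PBS pH 7.4 with 0.01% Tween-20. Incubations ran 30 min at room temperature, with 10 ug/mL donor/acceptor beads.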
G9a inh: qHTS Assay for Inhibitors of Histone Lysine Methyltransferase G9a. G9a H3K9 monomethylation, AlphaScreen, 2 h. Potency, µM (top dose mostly 102 µM), usual class: inhibitors. Histone-lysine N-methyltransferase EHMT2 (Homo sapiens), Q96KQ7. actives 8.8% (n = 350,000). AID 504332, 2011; note: nearly all actives have a fitted effect of over 75% in size
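Signal arises when biotinylated H3K9 peptide, once monomethylated, bridges streptavidin donor and antibody-captured acceptor beads. Enzyme at 20 nM was preincubated 15 min with test compounds; peptide 500 nM and SAM 20 uM then reacted for 2 h.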
BAZ2B inh: qHTS Assay for Inhibitors of BAZ2B; Bromodomain adjacent to zinc finger domain protein 2B (Homo sapiens), Q9UIF8; AlphaScreen BAZ2B-H3K14Ac peptide displacement; actives 4.4% (n = 360,000); Potency, µM (titrated, usually from 114 µM), most hits filed as inhibitors; AID 504333, 2011; note: nearly all actives have a fitted effect of over 60% in size
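AlphaScreen displacement of biotin-H3(5-23)K14Ac peptide (50 nM final) from BAZ2B (50 nM final) in PBS pH 7.4, 0.01% Tween-20; complex preformed 30 min RT, then compounds (top 110 uM) 30 min RT, beads 20 min dark.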
Numbers stand for hits; [ ] = dose if it differs, or a comment. Calls come from the whole dose curve; as a rule, active = well fitted curve in the direction sought with a large enough effect; inconclusive = small, poorly fitted or top-dose-only effect, or another doubt; inactive = no such curve, though single readings can be large; an effect the other way counts as inactive or inconclusive.

Screening CC(C)[C@@H](N)C(=O)N/N=C/c1ccc2nccnc2c1 returned JMJD2A Tudor inh inactive, TDP1 block inactive, Sfp PPTase inh inactive, HP1b binding inh inactive, G9a inh 5.6µM and BAZ2B inh inconclusive.
Screening O=C(O)c1cc(/C=N\O)ccc1OCc1ccccc1 returned JMJD2A Tudor inh inactive, TDP1 block inactive, Sfp PPTase inh inactive, HP1b binding inh inactive, G9a inh inactive and BAZ2B inh inactive.
`C[C@@H]1CCCCCCCCC(=O)OCCN(C(=O)OC(C)(C)C)[C@H](C)CCCCCCCCC(=O)OCCN(C(=O)OC(C)(C)C)[C@H](C)CCCCCCCCC(=O)OCCN1C(=O)OC(C)(C)C` gave JMJD2A Tudor inh inactive, TDP1 block inactive and HP1b binding inh inactive.
For Cc1cccc(/C=C2/Sc3ccc(C(=O)NCCCN4CCOCC4)cc3NC2=O)c1 the results were TDP1 block inactive, Sfp PPTase inh 50.1µM, G9a inh inactive and BAZ2B inh inconclusive.
Nc1ccc(C=C2C=Cc3ccccc32)cc1 was read as JMJD2A Tudor inh 35µM and HP1b binding inh inconclusive.
Screening Cc1cc(C(=O)NCc2ccc(S(N)(=O)=O)cc2)c(C)o1 returned JMJD2A Tudor inh inactive, TDP1 block inactive, Sfp PPTase inh inactive, HP1b binding inh inactive, G9a inh inactive and BAZ2B inh inconclusive.
Screening COc1ccc(NC(=O)N2C3CCCC2CC(NC(=O)c2ccccc2)C3)cc1 (centres undefined) returned JMJD2A Tudor inh inactive, TDP1 block inactive, Sfp PPTase inh inactive, HP1b binding inh inactive, G9a inh inactive and BAZ2B inh inactive.
`COc1ccc(OCC(O)CN2CCN(c3ccccc3)CC2)cc1` (centres undefined) gave JMJD2A Tudor inh inconclusive, TDP1 block inactive, Sfp PPTase inh inactive, HP1b binding inh inactive, G9a inh inactive[0.501 µM] and BAZ2B inh inactive.
Cc1cc(N2Cc3ccccc3C2)ccc1C=O was read as JMJD2A Tudor inh inactive, Sfp PPTase inh inactive, HP1b binding inh inactive, G9a inh 50µM and BAZ2B inh inactive.
Screening O=C(Nc1ccc(Br)cc1)C1C2C=CC3(O2)C1C(=O)N(CCN1CCCCC1)C3C(=O)NC1CCCCC1 (centres undefined) returned JMJD2A Tudor inh inactive, TDP1 block inactive, Sfp PPTase inh inactive, HP1b binding inh inactive, G9a inh 50µM and BAZ2B inh inactive.
For O=C(CCS(=O)(=O)c1ccc(Br)s1)Nc1cc(C(F)(F)F)cc(C(F)(F)F)c1 the results were JMJD2A Tudor inh inactive, TDP1 block inactive, HP1b binding inh inactive, G9a inh inactive and BAZ2B inh inactive.
For COc1cc(C(=S)N2CCC(C)CC2)ccc1O the results were JMJD2A Tudor inh inactive, TDP1 block inactive, Sfp PPTase inh 44.7µM, HP1b binding inh inactive, G9a inh 7.94µM and BAZ2B inh inactive.
`CC(=O)OC[C@@H]1O[C@@H](O/N=C2/C[C@@H](O)[C@@H](O)[C@@H]3[C@@H]4C(=O)N([C@@H](C)c5ccccc5)C(=O)[C@H]4CC[C@@H]23)[C@H](OC(C)=O)[C@H](OC(C)=O)[C@@H]1OC(C)=O` gave TDP1 block inactive[21 µM] and Sfp PPTase inh inactive.
Screening Cc1nc2c3ccccc3nc(NNC(=O)CCC(=O)N3CCCC(C)C3)n2n1 (centres undefined) returned JMJD2A Tudor inh inactive, TDP1 block inactive, Sfp PPTase inh inactive, HP1b binding inh inactive, G9a inh inconclusive and BAZ2B inh inactive.
`Cc1cccc(C)c1OCC(=O)NNC(=O)CCNC(=O)c1ccco1` gave JMJD2A Tudor inh inactive, HP1b binding inh inactive, G9a inh inactive[0.501 µM] and BAZ2B inh inactive.
`CCNS(=O)(=O)c1ccc(C)cc1` gave TDP1 block inactive.
CSc1nnc(NC(=O)c2ccc(S(=O)(=O)N(C)C)cc2)s1 was read as JMJD2A Tudor inh inactive, TDP1 block inactive, Sfp PPTase inh inactive, HP1b binding inh inactive, G9a inh 22.4µM and BAZ2B inh inactive.
For Cc1ccc(S(=O)(=O)N(C)S(=O)(=O)c2ccc(C#N)cc2)cc1 the results were Sfp PPTase inh inactive, G9a inh 45µM and BAZ2B inh inactive.
`CCOC(=O)c1c(-c2ccccc2)oc2ccc(O)cc12` gave JMJD2A Tudor inh inactive, Sfp PPTase inh 39.8µM, HP1b binding inh inactive, G9a inh inactive[0.501 µM] and BAZ2B inh 70.8µM.
`NC(=O)[C@@H]1CCCNc2c(F)cc([N+](=O)[O-])cc2C(=O)N[C@@H](CO)C(=O)NCC(=O)N1` gave JMJD2A Tudor inh inactive, TDP1 block inactive, Sfp PPTase inh inactive, HP1b binding inh inactive, G9a inh inconclusive and BAZ2B inh inactive.
CCN(C(=O)CN1C(=O)NC2(CCc3ccccc32)C1=O)C1CCCCC1 (centres undefined) was read as JMJD2A Tudor inh inactive, TDP1 block inactive, HP1b binding inh inactive, G9a inh 45µM and BAZ2B inh inactive.
For COc1cc2c(cc1OC)CN(C(=O)c1ccc(S(=O)(=O)N(C)c3ccccc3)cc1)CC2 the results were JMJD2A Tudor inh inactive, TDP1 block inactive, Sfp PPTase inh inactive, HP1b binding inh inactive, G9a inh inconclusive and BAZ2B inh inactive.
CCn1c(-c2csc(-c3ccccc3)n2)n[nH]c1=S was read as JMJD2A Tudor inh inactive, TDP1 block inactive, Sfp PPTase inh inactive, HP1b binding inh inactive, G9a inh 1.41µM and BAZ2B inh inactive.
For Cc1nnc(-c2cccc(Br)c2)c2cn(-c3ccccc3Cl)nc12 the results were JMJD2A Tudor inh inactive, TDP1 block inactive, Sfp PPTase inh 56µM, HP1b binding inh inactive, G9a inh inactive[12.7 µM] and BAZ2B inh inactive.
For COc1cc(/C=N/n2c(C)n[nH]c2=S)ccc1OCc1ccc(F)cc1 the results were JMJD2A Tudor inh 79µM, TDP1 block inactive, Sfp PPTase inh inactive, HP1b binding inh inactive, G9a inh 1.3µM and BAZ2B inh inactive.
For CCN(CC)S(=O)(=O)c1cccc(C(=O)c2c(C)cc3ccccn23)c1 the results were JMJD2A Tudor inh inactive, TDP1 block inactive, Sfp PPTase inh inactive, HP1b binding inh inactive, G9a inh inactive and BAZ2B inh inactive.
`Cc1ccccc1CSCC(=O)NC(=O)NCc1ccco1` gave JMJD2A Tudor inh 44.7µM, TDP1 block inactive, Sfp PPTase inh inactive, HP1b binding inh inconclusive, G9a inh 44.7µM and BAZ2B inh inactive.
For Cc1nn(-c2ccccc2)c2c1N(CC(=O)NCc1ccc(N(C)C)cc1)C(=O)CS2 the results were JMJD2A Tudor inh inactive, TDP1 block inactive, HP1b binding inh inactive, G9a inh inactive and BAZ2B inh inconclusive.
